# Assay outcomes: PubChem BioAssay, National Center for Advancing Translational Sciences (NCATS)
# LmPK inhibitor: blocks Leishmania mexicana pyruvate kinase activity; purified LmPK, Kinase-Glo ATP luminescence, 1 h; Potency, µM (highest dose often 57.5 µM), for the others: at the highest dose activity change, negative = inhibition, usual class: inhibitors; 0.37% of 290,000 active; Q27686; also: potency is read from the fitted curve at half-maximal effect; % is scaled to controls: 0 for no effect and ±100 for the full control effect
#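 Pyruvate kinase activity monitored as ATP production (luciferase luminescence). Conditions: 0.1 nM enzyme, 0.5 mM PEP, 0.1 mM ADP, 1 h, RT; normalized against uninhibited and no-enzyme wells.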
# Tb PYK inh: blocks Trypanosoma brucei pyruvate kinase; TbPYK enzyme, Kinase-Glo Plus ATP luminescence, 45 min; Potency, µM (titrated, usually from 76.8 µM), for the others: at the top dose activity, negative = inhibition, actives largely listed as inhibitors; Q57TT1; 0.12% of 410,000 active; also: potency is read from the fitted curve at half-maximal effect; % is scaled to controls: 0 for no effect and ±100 for the full control effect; nearly all actives have a fitted effect of over 50% in size
#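 Luminescence from Kinase-Glo Plus, added after a 45-minute room-temperature reaction, served as the end-point read-out. The enzyme and substrate were preincubated with compound before ADP (130 uM final) initiated turnover. Concentration-effect curves came from normalized qHTS data.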
# Shiga inhibitor: blocks Shiga toxin action in Vero cells. 9.2% of 290,000 active. Vero cells, Shiga toxin protein synthesis inhibition reporter. inhibition, % at 38.7 µM; in the data active = inhibition mostly above about 28%, no sharp cut-off; inactive = mostly below about 43%; also: 0% is about no effect
# Giardia FBPA inh: Giardia lamblia aldolase inhibition. A8B2U2. purified Giardia FBPA. Potency, µM (series often up to 59.6 µM), for the others: at the highest dose activity, negative = inhibition, most hits filed as inhibitors. 0.71% of 290,000 active. AID 2451; also: potency is read from the fitted curve at half-maximal effect; % is scaled to controls: 0 for no effect and ±100 for the full control effect; nearly all actives have a fitted effect of over 55% in size
# Target sequence (A8B2U2 whole entry, looked up): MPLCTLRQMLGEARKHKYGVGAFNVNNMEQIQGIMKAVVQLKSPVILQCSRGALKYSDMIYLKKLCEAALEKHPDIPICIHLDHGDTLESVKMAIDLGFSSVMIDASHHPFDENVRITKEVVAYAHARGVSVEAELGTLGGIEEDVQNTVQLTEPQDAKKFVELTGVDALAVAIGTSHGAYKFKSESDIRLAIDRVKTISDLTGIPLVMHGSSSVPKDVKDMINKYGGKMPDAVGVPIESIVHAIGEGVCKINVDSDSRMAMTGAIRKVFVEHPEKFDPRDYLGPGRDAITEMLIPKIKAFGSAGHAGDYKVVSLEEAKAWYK
#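 40 nM FBPA preincubated 10 min at RT with compound (up to 57.5 uM final), then substrate plus GAPDH/TPI/NAD/arsenate coupling and diaphorase/resazurin added. Fluorescence read after 20 min at RT, 525/598 nm.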
# RE007 growth inh: less growth of the S. pombe RE007 Vpr strain; S. pombe RE007 Vpr strain, BacTiter-Glo ATP luminescence, 24 h; Potency, µM (titrated, usually from 92.2 µM), for inactives: top-dose activity change, negative = less growth, hits mostly inhibitors; 0.21% of 360,000 active; active = well fitted falling curve with a large enough effect; inconclusive = small, poorly fitted or top-dose-only effect; inactive = no such curve, though single readings can be large or run the other way; also: potency is read from the fitted curve at half-maximal effect; % is scaled to controls: 0 for no effect and ±100 for the full control effect; nearly all actives have a fitted effect of over 50% in size
#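 Fission yeast strain RE007, carrying one chromosomally integrated HIV-1 vpr copy, was seeded at OD 0.01 in PMG+AL medium with 23 nL pinned compound. After 24 h at 30 °C and 99% humidity, viability was read by BacTiter-Glo luminescence.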
# CHX counter: counter-screen hit for Shiga toxin inhibitors, cycloheximide | 12% of 300,000 active | max response, % | AID 2314 | cell reporter, cycloheximide protein synthesis inhibition counterscreen; in the data active = max response mostly above about 13%, no sharp cut-off; inactive = mostly below about 14%; also: read at 38.3 µM for the half of the compounds with a filed dose; 0% is about no effect
# Starred values were filed as active, the others as inactive; ? = inconclusive; . = no result given. Shown is part of a subset that was picked to be rich in hits. Unless noted, calls follow the shape of the dose curve; as a rule, active = well fitted curve in the direction sought with a large enough effect; inconclusive = small, poorly fitted or top-dose-only effect, or another doubt; inactive = no such curve, though single readings can be large; an effect the other way counts as inactive or inconclusive.
SMILES,LmPK inhibitor,Tb PYK inh,Shiga inhibitor,Giardia FBPA inh,RE007 growth inh,CHX counter
CN(C)c1ccc(-c2nc3cc(N)ccc3o2)cc1,-24%,-1%,38,-9%,?,14*
O=C(NCCc1cccc(Cl)c1)c1cccnc1,1%,-2%,142*,-21%,18%,57*
CCOc1ncccc1C(=O)OCC(=O)c1cc(OC)ccc1OC,-6%,-13%,-21,-6%,-12%,-1
CCN(C(=O)Cn1ncc2c(=O)oc3ccc(C)cc3c21)c1cc(OC)ccc1OC,.,0%,.,.,.,.
Cc1cc(C)cc(-n2nnc3ccccc3c2=O)c1,.,-1%,.,.,-16%,.
CCOC(=O)Cc1nnc(-c2ccccc2)o1,3%,0%,36,2%,-3%,22*
O=C1NC(=O)N(CCc2ccc(F)cc2)C(=O)/C1=C\C=C\c1ccccc1,-1%,4%,27,1%,-2%,21*
Oc1c(C(c2ccccc2F)N2CCN(c3ccccc3F)CC2)sc2nc(-c3ccco3)nn12 (centres undefined),.,2%,.,.,.,.
COc1ccc(NC(=O)/C(C#N)=C\c2ccc(-c3cccc(C(=O)O)c3C)o2)cc1,0%,-3%,35*,1%,0%,21*
COc1ccc(Cc2nc3ccc(C(=O)N4C[C@@H](C)O[C@@H](C)C4)cc3o2)cc1OC,0%,-5%,62*,.,-10%,44*
O=C(Nc1ccc(O)cc1)C1CC=CCC1 (centres undefined),-5%,-2%,24,?,-14%,2
C=CCOn1c(=O)c(-c2ccc(OC)cc2)[n+]([O-])c2ccccc21,-3%,-8%,52,-4%,-11%,14*
CC1CCCCN1C(=O)CSc1nnc(-c2c[nH]c3ccccc23)o1 (centres undefined),4%,1%,75,5%,-8%,28*
COc1ccc(OC)c2nc(-c3ccncc3)ccc12,1%,-5%,9,6%,-12%,15*
CCc1cnc2c(c1SCCC(C)C)c(=O)n(C)c(=O)n2C,.,0%,.,.,.,.
CC1=C(c2ccc(C)cc2)[N+](=O)C(C)(C)N1[O-],-20%,3%,78*,-4%,-4%,19*
NC(=O)CN1CC(c2ccccc2)CC1=O (centres undefined),3%,4%,-17,2%,-1%,-5
Cc1ccc(CN(C)C(=O)c2ccccc2NC(=O)c2ccccc2)o1,.,1%,.,.,-7%,.
O=c1c2ccccc2cnn1-c1ccc(Br)cc1,-6%,4%,65*,4%,4%,57*
Cc1cccc(N2CC(c3nc4ccccc4n3CCC3CCCCC3)CC2=O)c1 (centres undefined),.,-5%,.,.,.,.
O=C(CSc1ccc2ccccc2c1)NCc1cccs1,3%,0%,15,-3%,1%,32*
CC(=O)Nc1ccc(S(=O)(=O)NCCc2csc3nc(-c4ccc(Cl)cc4)nn23)cc1,.,1%,.,.,.,.
COc1ccc(-c2csc(Nc3ccc(S(N)(=O)=O)cc3)n2)cc1OC,9%,-20%,-11,-15%,31%,-6
Oc1ccc2ccccc2c1/C=N/c1nc2c(s1)CCCC2,-3%,-7%,5,?,?,14*
Cc1ccc(-n2nc3c(N4CCC(C(=O)N5CCCCC5)CC4)nnc(C)c3c2C)cc1,.,1%,.,.,.,.
SMILES,LmPK inhibitor,Tb PYK inh,Shiga inhibitor,Giardia FBPA inh,RE007 growth inh,CHX counter
Cc1sc(=NC(=O)c2ccco2)n(C)c1-c1ccc(F)cc1,-3%,1%,126*,-1%,-7%,44*
COc1ccc(CNCC2COc3ccccc3O2)cc1 (centres undefined),1%,2%,28,-29%,-13%,22*
Nc1ccc(O)cc1C(=O)OCC(=O)c1ccc(C2CCCCC2)cc1,0%,-16%,145*,-15%,4%,61*
CCCN(CC(=O)Nc1ccccc1OC)C(=O)c1ccc(S(=O)(=O)Nc2ccccc2)cc1,.,-1%,.,.,-9%,.
COc1ccc(OC(=O)N2CCOCC2)cc1,-1%,-9%,1,9%,0%,2
COc1ccc(C(CNC(=O)c2cccc(NS(=O)(=O)c3ccccc3)c2)N(C)C)cc1 (centres undefined),-1%,-2%,27,.,-22%,16*
Cc1cc(C)c(NC(=O)CSc2nc3ccccc3nc2N2CCCCC2)c(C)c1,.,3%,.,.,.,.
Cc1ccc(OC2CCN(C(=O)[C@H]3O[C@@H](n4ccc(N)nc4=O)[C@H](O)[C@@H]3O)CC2)cc1,.,1%,.,.,-4%,.
O=C(c1cccc(NC2=NC3CS(=O)(=O)CC3S2)c1)N1CCN(c2cccc(Cl)c2)CC1 (centres undefined),0%,-3%,2,-13%,0%,-2
